According to PubChem BioAssay (NCI):
Compounds without any hit were thinned out: in the full panel of roughly 83,000, 20% have a hit.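 Assay: single dose, 48 h. Readout: percent growth (0 = no net growth; negative = cell death). Active: <10.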 Unmarked numbers belong to inactive results. Active and inactive are the calls of the source.

system: HL-60(TB) leukemia; experiment: NCI-60 one-dose screen, 48 h (100 = growth as untreated, 0 = no growth, -100 = all killed); settings: 10 µM unless noted

SMILES | growth
CCCCCCCCCCCCCCCCCCOP(=O)(O)O | 102%
COC(=O)c1c2c(c(C)[n+]([O-])c1C)C(=O)C(NCc1ccc(F)c(Cl)c1)=CC2=O | -54.6% (active)
CCOc1ccccc1/C=N\Nc1ccc(S(=O)(=O)c2ccc(N/N=C/c3ccccc3OCC)cc2)cc1 | 102%
O=C(N=Nc1c(O)[nH]c2ccccc12)Nc1ccc(Br)cc1 | 70.2%
C=CCN1C(=O)/C(=C/C(=O)OC)S/C1=N\NC(=O)c1cc2ccc1/C=C\c1ccc(cc1)/C=C\2 | 91.8%
Cn1cc(-c2csc(-c3cn(CCNC(=O)OC(C)(C)C)c4ccc(F)cc34)n2)c2cccnc21 | 42.7%
COc1ccc(C2CC(c3ccc4c(c3)OCO4)=Nc3c(N)ncnc3N2)cc1 (configuration not stated) | 99.3%
C=C(C)C1CCC2(C(=O)O)CCC3(C)C(CCC4C5(C)CCC(O)C(C)(C)C5CCC43C)C12 (configuration not stated) | -40% (active)
O=c1ccc(-c2nc(N3CCOCC3)c3ccccc3n2)c[nH]1 | 95.8%
CCOC(=O)C(O)C(O)C(=O)OCC (configuration not stated) | 102%
O=c1oc2c(cc1-c1ccc([N+](=O)[O-])cc1)C(O)Oc1ccccc1-2 (configuration not stated) | 71.9%
CCCCn1c(-c2cccc(OC)c2)nc2cc(OC)c(OC)cc2c1=O | 78.3%
COc1ccc2c(O)c(/C=C3\N=Nc4nc(C)ccc43)oc2c1CC1CCNCC1 | 94.3%
CN(C1c2ccccc2Oc2ccccc21)S(=O)(=O)c1cc(Cl)ccc1Cl | 15.7%
CN(CCCCCCCCNc1ccnc2ccccc12)Cc1ccc(-c2ccc(-c3ccc(C#N)cc3)s2)cc1 | -58.4% (active)
O=C(NC1CCN(Cc2ccccc2)CC1)c1cc(-c2ccncc2)nc2ccc(Cl)cc12 | 15.2%
c1ccc(Sc2ncnc3ccccc23)cc1 | 74.1%
CC1=CC(=NN=c2cc(C)n([O-])c(C)c2)C=C(C)[N+]1=O | 37.6%
N#CC(Cc1cccc2ccccc12)c1cc2ccccc2[nH]1 (configuration not stated) | 96.4%

SMILES | growth
Cc1nc(N/N=C/c2cn(-c3ccccc3)nc2-c2cc3ccccc3oc2=O)sc1N=Nc1ccccc1 | 89%
COc1cc(Cn2cc3c(c2)-c2onc(CO)c2CC3)cc(OC)c1OC | 77.5%
COc1cc(CO)cc2cc3ccccc3nc12 | 101%
COc1ccc(C2CC(c3ccc(-c4ccccc4)cc3)=NN2c2ccc(S(N)(=O)=O)cc2)cc1 (configuration not stated) | 69.4%
NC(N)=NC(N)=NCCCc1ccccc1 | 55.7% [100 µM]
O=C1C=CC(=O)N1C1c2ccccc2-c2ccccc21 | 77.7%
O=C(/C=C/c1ccccc1)C(Br)C(Br)c1ccccc1 (configuration not stated) | -41.8% (active)
c1ccc(CNc2ccc3nc(CCC4CCCCC4)[nH]c3c2)cc1 | 47%
CC1(C)CNC(=O)N1 | 101%
Cc1ccc(CN2CCC(C(=O)Nc3ccc(-c4cc5ccccc5[nH]4)cc3)CC2)o1 | 13.7%
O=C(NC1CC1)c1cc2n(n1)CC(c1ccccc1)N2 (configuration not stated) | 107%
CC1=C(C(=O)Nc2nc(-c3ccc(Cl)cc3)cs2)[C@H](c2ccc(O)cc2)NC(=O)N1 | 98.7%
COc1cc(/C=C2\C(=O)ON=C2C)cc(OC)c1OC | 98.1%
COc1cc(F)c(/C=C/c2cc(/C=C/c3cc(OC)c(OC)cc3F)n(-c3cc(F)cc(F)c3)n2)cc1OC | 87.6%
CC(C)(C)CC(C)(C)Nc1c(-c2ccc3c(c2)OCO3)nc2cnccn12 | 77.8%
CCC(C)C(N)C(=O)NC(CC(C)C)C(=O)N1CCCC1C(=O)NC(Cc1c[nH]c2ccccc12)C(=O)NC(CCCCN)C(=O)NC(Cc1c[nH]c2ccccc12)C(=O)N1CCCC1C(=O)NC(Cc1c[nH]c2ccccc12)C(=O)NC(Cc1c[nH]c2ccccc12)C(=O)N1CCCC1C(=O)NC(Cc1c[nH]c2ccccc12)C(=O)NC(CCCNC(=N)N)C(=O)NC(CCCNC(=N)N)C(N)=O (configuration not stated) | -2.6% (active)
O=c1c2cc(F)ccc2sc2c(N3CCNCC3)nc3ccccc3c12 | -52% (active)
CN1CCN(CC(=O)N(C)c2ccc(N=C(c3ccccc3)c3c(O)[nH]c4ccc([N+](=O)[O-])cc34)cc2)CC1 | 53.5%
